# Source: PubChem BioAssay (NCI)
# About 79,000 compounds went through this panel and 15% of them were active in at least one assay; those are over-represented in the sample as a whole. Values without a mark were called inactive. Calls of active or inactive are those of the source. Cut-off read from the data, not from the text of the source: active = growth inhibition above about 70%; inactive = the rest.
# Legend:
# [1] = NCI Yeast Anticancer Drug Screen. Data for the rad50 strain (AID 155);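 note: 0% = growth of vehicle-only cultures of the same strain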; settings: S. cerevisiae rad50 strain growth inhibition, hits give high values
# In short: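 Inhibition values express reduced yeast growth in compound-treated cultures relative to vehicle-treated controls.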
# [2] = NCI Yeast Anticancer Drug Screen. Data for the mec2-1 strain (AID 157); settings: S. cerevisiae mec2-1 strain, hits give high values
# In short: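 Readout is yeast growth inhibition, normalised to vehicle-treated controls, in the mec2-1 strain exposed to compound.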
# [3] = NCI Yeast Anticancer Drug Screen. Data for the sgs1 mgt1 strain (AID 161);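 note: 0% = growth of cultures given vehicle only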; settings: S. cerevisiae sgs1 mgt1 strain, hits give high values
# In short: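 Yeast cells carrying a defined DNA-repair defect were exposed to test compounds. Growth inhibition was measured relative to vehicle-treated controls.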
# [4] = NCI Yeast Anticancer Drug Screen. Data for the cln2 rad14 strain (AID 165);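 note: 0% = growth equal to vehicle treated cultures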; settings: S. cerevisiae cln2 rad14 strain, hits give high values
# In short: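 Relative to vehicle controls, growth inhibition of compound-treated cln2 rad14 yeast was recorded.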
# [5] = NCI Yeast Anticancer Drug Screen. Data for the bub3 strain (AID 167); settings: S. cerevisiae bub3 mutant strain, hits give high values
# In short: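 Steps: expose the mutant yeast strain to compound; grow alongside vehicle-treated cultures; measure growth; express inhibition against the vehicle cultures.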
# [6] = NCI Yeast Anticancer Drug Screen. Data for the mlh1 rad18 strain (AID 175); settings: S. cerevisiae mlh1 rad18 strain growth inhibition, hits give high values
# In short: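 Test agents were incubated with a yeast strain of defined genotype (DNA damage repair defect). Inhibition of growth was derived by comparison with vehicle-exposed cultures.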
# [7] = at 5.0 µM (retest, dose inferred, filed as 0.5)
# [8] = at 50.0 µM (retest, dose inferred, filed as 5.0)
SMILES,"growth inhibition [1, 7]","growth inhibition [1, 8]",growth inhibition ([1]; at 50.0 µM),"growth inhibition [2, 7]","growth inhibition [2, 8]",growth inhibition ([2]; at 50.0 µM),"growth inhibition [3, 7]","growth inhibition [3, 8]",growth inhibition ([3]; at 50.0 µM),"growth inhibition [4, 7]","growth inhibition [4, 8]",growth inhibition ([4]; at 50.0 µM),"growth inhibition [5, 7]","growth inhibition [5, 8]",growth inhibition ([5]; at 50.0 µM),"growth inhibition [6, 7]","growth inhibition [6, 8]",growth inhibition ([6]; at 50.0 µM)
Nc1c(O)c(Cl)cc(Cl)c1Cl,4%,94% (active),96.2% (active),-4%,95% (active),98.9% (active),1%,80% (active),96.6% (active),-3%,70% (active),74.6% (active),5%,96% (active),98.4% (active),-1%,93% (active),99% (active)
CC1=NC2=NC(CCCC(=O)OCc3ccc(Cl)c(Cl)c3)=NC3=CC=CC(=N1)N32,9%,54%,61.1%,17%,52%,31.1%,5%,60%,67.7%,6%,46%,41%,1%,38%,7.65%,5%,58%,63.1%
COc1ccc(NC(=O)OC(C)C)c(OC)c1,2%,10%,-2.75%,-4%,4%,6.45%,-3%,7%,-21.4%,5%,2%,45.4%,15%,42%,18.4%,3%,8%,-10.8%
CC(C)(c1ccccc1)c1ccc2[nH]c(C(C)(C)c3ccccc3)c(CC(=O)O)c2c1,2%,93% (active),93.7% (active),10%,80% (active),69.5%,10%,96% (active),85.7% (active),0%,95% (active),96% (active),-3%,96% (active),94.8% (active),17%,96% (active),96% (active)
Oc1ccc(CNCc2ccccc2)c2cccnc12,20%,98% (active),98.4% (active),4%,97% (active),97% (active),0%,98% (active),96.2% (active),-26%,96% (active),94.6% (active),-5%,99% (active),98.1% (active),4%,99% (active),98.2% (active)
COCCN1C(=O)C2c3[nH]c4ccccc4c3C3CCC(C(C)(C)C)CC3C2C1=O (configuration not stated),-2%,98% (active),93.8% (active),-1%,98% (active),96% (active),-7%,98% (active),88.7% (active),-21%,96% (active),95.6% (active),-4%,94% (active),94.2% (active),4%,98% (active),94.5% (active)
Cc1ccc(O)c(C(c2cccc(C(c3cc(C)ccc3O)c3cc(C)ccc3O)c2)c2cc(C)ccc2O)c1,66%,94% (active),95.5% (active),54%,97% (active),95.4% (active),31%,97% (active),95% (active),66%,96% (active),91.6% (active),72% (active),96% (active),95.7% (active),78% (active),96% (active),95.8% (active)
Cc1[nH]c2ccccc2c1/C=C1\C(=O)C2CCC1C2 (configuration not stated),-7%,75% (active),95.4% (active),-4%,73% (active),34.6%,-6%,92% (active),71.3% (active),-4%,38%,45.4%,-16%,80% (active),39%,-14%,80% (active),86.9% (active)
COC(=O)C12Oc3ccc(-c4ccc5c(c4O)C(O)=C4C(=O)CC(C)C(O)C4(C(=O)OC)O5)c(O)c3C(O)=C1C(=O)CC(C)C2O (configuration not stated),57%,97% (active),90.5% (active),61%,96% (active),88.3% (active),37%,98% (active),82.5% (active),6%,96% (active),91.2% (active),53%,97% (active),94.1% (active),57%,97% (active),80.8% (active)
CC(C)(N=Nc1ccc([N+](=O)[O-])cc1)[N+](=O)[O-],26%,97% (active),95.8% (active),12%,99% (active),53.6%,18%,98% (active),83.3% (active),15%,99% (active),97.2% (active),21%,99% (active),47.4%,23%,99% (active),96.7% (active)
O=C1c2cccnc2-c2nccc3c2c1nc1cc(Br)ccc13,61%,98% (active),88.7% (active),44%,99% (active),92.2% (active),94% (active),98% (active),89.9% (active),28%,97% (active),88.2% (active),88% (active),98% (active),89.2% (active),58%,98% (active),77.2% (active)
CC1CC[N-]CC1.CC1CC[N-]CC1.CC1CC[N-]CC1.CC1CC[N-]CC1.CS(C)=O.CS(C)=O.[Cl-].[Cl-].[Cl-].[Cl-].[Pt+4].[Rh+3],65%,96% (active),95.5% (active),58%,98% (active),96.8% (active),66%,98% (active),96.3% (active),44%,97% (active),89.3% (active),52%,96% (active),97.9% (active),69%,97% (active),97% (active)
CCCCc1ccc2nc(C)cc(N/N=C/c3ccc4c(c3)OCO4)c2c1,9%,20%,66.7%,1%,19%,22%,15%,31%,73.5% (active),-3%,2%,15.9%,-4%,1%,6.6%,9%,35%,29.8%
Cc1c2ccncc2cc2c3ccccc3n(C)c12,-23%,97% (active),99% (active),-58%,97% (active),98.7% (active),-45%,97% (active),98.7% (active),-50%,98% (active),98.2% (active),-63%,98% (active),98.8% (active),-95%,97% (active),99.2% (active)
COC(=O)c1ccccc1N=NN(C)CC1OC2OC(C)(C)OC2C1OC (configuration not stated),10%,69%,71.2% (active),17%,27%,43.2%,1%,36%,74.1% (active),-3%,20%,-0.8%,0%,44%,32.6%,4%,61%,88% (active)
N#CC(C#N)C(C#N)c1ccc(Cl)c(Cl)c1 (configuration not stated),79% (active),99% (active),99.7% (active),72% (active),100% (active),99.7% (active),36%,100% (active),99.8% (active),25%,99% (active),99.4% (active),99% (active),99% (active),99.7% (active),70% (active),100% (active),99.5% (active)
S=C(N/N=C/c1ccccn1)Nc1ccccn1,-1%,99% (active),90.8% (active),-2%,99% (active),92.9% (active),3%,99% (active),91.5% (active),-15%,98% (active),88.5% (active),-2%,98% (active),90.9% (active),-3%,96% (active),90.1% (active)
CCC[CH2][Sn]([CH2]CCC)([O]C(=O)c1c(F)cccc1F)[O]C(=O)c1c(F)cccc1F,80% (active),80% (active),88.8% (active),66%,66%,89.7% (active),80% (active),80% (active),87.3% (active),70% (active),70% (active),86.9% (active),72% (active),72% (active),83.6% (active),73% (active),73% (active),84% (active)
Cc1ccc(S(=O)(=O)N2CCN3C(=O)c4ccccc4C32c2ccc(F)cc2)cc1 (configuration not stated),20%,95% (active),31.8%,17%,96% (active),26.3%,88% (active),99% (active),63.2%,28%,98% (active),22.9%,37%,98% (active),50.7%,30%,96% (active),29.2%
NNc1cc([N+](=O)[O-])ccc1Cl,5%,93% (active),88.5% (active),6%,68%,91.2% (active),-8%,84% (active),90.8% (active),4%,38%,68%,24%,94% (active),95.1% (active),-20%,95% (active),98.5% (active)
O=C(O)C(O)C(O)C(O)C(O)c1nc2ccccc2s1 (configuration not stated),13%,98% (active),98.6% (active),13%,99% (active),98.7% (active),12%,96% (active),90.5% (active),1%,95% (active),73.7% (active),8%,99% (active),99% (active),9%,97% (active),99% (active)
CN(C)c1nc(N(C)C)oc(=[N+](C)C)n1,-2%,-13%,9.7%,3%,-8%,9.35%,0%,-9%,7.8%,3%,1%,57.3%,3%,15%,-7.45%,1%,-13%,30.4%
O=C1C2=C(Nc3cc([N+](=O)[O-])ccc3N2)OC1c1c2ccccc2cc2ccccc12 (configuration not stated),89% (active),98% (active),93.5% (active),70% (active),99% (active),66.4%,70% (active),99% (active),96% (active),62%,98% (active),35.5%,34%,99% (active),78.4% (active),92% (active),99% (active),93.6% (active)
NC1=CC(=O)c2ccccc2C1=O,18%,84% (active),94.5% (active),1%,48%,62.3%,26%,57%,85.2% (active),9%,33%,-1.65%,42%,93% (active),93.8% (active),31%,84% (active),95.5% (active)
